# Columns and labels:
# Assay in all cases: DAPPL (digital affinity profiling via proximity ligation, sequencing); 10 mM Tris-HCl pH 7.5, 50 mM NaCl, 1 mM DTT, 4% glycerol, room temperature, 30 min; GST-TFs on glutathione beads, 16-mer random dsDNA library, 0.1% formaldehyde crosslink after washing; high values mean tight binding
# [1] = target: T1, FEV (Homo sapiens, UniProt Q99581 1-238); settings: protein: recombinant; tags: N-terminal GST; dsDNA, one strand shown
# T1 sequence: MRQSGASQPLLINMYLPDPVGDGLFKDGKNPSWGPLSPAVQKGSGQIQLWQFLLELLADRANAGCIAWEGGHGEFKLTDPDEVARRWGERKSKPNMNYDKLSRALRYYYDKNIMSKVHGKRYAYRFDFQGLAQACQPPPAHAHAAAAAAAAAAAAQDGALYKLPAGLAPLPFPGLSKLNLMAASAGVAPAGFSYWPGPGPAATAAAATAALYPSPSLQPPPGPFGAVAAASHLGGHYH
# Summary of the method: (§1)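 Pools of DNA-barcoded human transcription factors, expressed in yeast as GST fusions on glutathione beads and combined with a tag-only sample, were incubated with 200 nmole of a 16-mer random double-stranded DNA library. Incubation took 30 min at room temperature in Tris/NaCl/DTT/glycerol buffer and was followed by washing, 0.1% formaldehyde crosslinking, proximity ligation (BsaI/T4 ligase, 1 h, 37 °C), PCR amplification and sequencing on an Illumina NextSeq500. Binding signal is the ratio of a hexamer's read frequency for a factor to its frequency for the tag-only sample.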
# [2] = target: ETV5 (Homo sapiens, UniProt P41161 1-510); settings: protein: recombinant; tags: N-terminal GST; dsDNA, one strand shown
# Summary of the method: as §1
# [3] = target: HSF1 (Homo sapiens, UniProt Q00613 1-529); settings: protein: recombinant; tags: N-terminal GST; chain copies: 3; dsDNA, one strand shown
# Summary of the method: as §1
# [4] = target: T2, SPIC (Homo sapiens, UniProt Q8N5J4 1-248); settings: protein: recombinant; tags: N-terminal GST; dsDNA, one strand shown
# T2 sequence: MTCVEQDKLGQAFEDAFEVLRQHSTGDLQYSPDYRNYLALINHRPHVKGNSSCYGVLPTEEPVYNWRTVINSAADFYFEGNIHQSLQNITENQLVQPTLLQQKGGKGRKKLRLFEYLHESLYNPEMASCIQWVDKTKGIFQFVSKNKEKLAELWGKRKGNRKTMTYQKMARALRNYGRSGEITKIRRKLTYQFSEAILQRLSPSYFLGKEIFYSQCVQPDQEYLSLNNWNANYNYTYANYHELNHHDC
# Summary of the method: as §1
# [5] = target: ELF4 (Homo sapiens, UniProt Q99607 1-663); settings: protein: recombinant; tags: N-terminal GST; dsDNA, one strand shown
# Summary of the method: as §1
# [6] = target: T3, ELK4 (Homo sapiens, UniProt P28324-2 1-405); settings: protein: recombinant; tags: N-terminal GST; dsDNA, one strand shown
# T3 sequence: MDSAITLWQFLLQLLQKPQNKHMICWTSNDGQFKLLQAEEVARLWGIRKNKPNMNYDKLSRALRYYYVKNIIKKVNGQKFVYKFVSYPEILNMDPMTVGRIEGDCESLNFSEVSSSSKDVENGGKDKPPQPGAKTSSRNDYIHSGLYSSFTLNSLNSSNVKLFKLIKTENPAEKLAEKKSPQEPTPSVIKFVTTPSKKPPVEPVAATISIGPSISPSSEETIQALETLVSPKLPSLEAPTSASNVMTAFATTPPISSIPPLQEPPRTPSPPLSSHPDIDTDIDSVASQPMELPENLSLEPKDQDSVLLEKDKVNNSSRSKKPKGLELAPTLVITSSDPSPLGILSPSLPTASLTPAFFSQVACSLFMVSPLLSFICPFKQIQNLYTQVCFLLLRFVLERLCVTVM
# Summary of the method: as §1
# [7] = target: T4, ETV2 (Homo sapiens, UniProt O00321 1-342); settings: protein: recombinant; tags: N-terminal GST; dsDNA, one strand shown
# T4 sequence: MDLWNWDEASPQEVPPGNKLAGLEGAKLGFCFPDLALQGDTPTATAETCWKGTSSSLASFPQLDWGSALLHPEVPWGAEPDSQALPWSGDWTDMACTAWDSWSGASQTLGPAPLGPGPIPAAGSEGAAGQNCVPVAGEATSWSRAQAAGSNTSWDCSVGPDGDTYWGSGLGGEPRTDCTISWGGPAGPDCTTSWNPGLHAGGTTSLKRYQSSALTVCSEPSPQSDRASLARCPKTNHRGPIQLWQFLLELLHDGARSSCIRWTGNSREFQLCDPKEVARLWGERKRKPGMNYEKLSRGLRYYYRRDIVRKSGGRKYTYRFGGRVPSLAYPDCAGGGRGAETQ
# Summary of the method: as §1
# [8] = target: T5, ELF3 (Homo sapiens, UniProt P78545 1-371); settings: protein: recombinant; tags: N-terminal GST; dsDNA, one strand shown
# T5 sequence: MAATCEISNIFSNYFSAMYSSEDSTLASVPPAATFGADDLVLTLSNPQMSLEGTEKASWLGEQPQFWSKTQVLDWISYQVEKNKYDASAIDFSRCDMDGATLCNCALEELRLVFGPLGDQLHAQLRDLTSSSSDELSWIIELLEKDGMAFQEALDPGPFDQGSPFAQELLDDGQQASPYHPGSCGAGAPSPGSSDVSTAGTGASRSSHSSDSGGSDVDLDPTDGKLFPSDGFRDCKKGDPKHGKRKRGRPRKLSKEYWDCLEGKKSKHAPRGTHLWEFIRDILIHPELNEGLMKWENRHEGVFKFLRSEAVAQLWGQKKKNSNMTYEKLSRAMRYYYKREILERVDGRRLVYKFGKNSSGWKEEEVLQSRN
# Summary of the method: as §1
# [9] = target: CRX (Homo sapiens, UniProt O43186 1-299); settings: protein: recombinant; tags: N-terminal GST; dsDNA, one strand shown
# Summary of the method: as §1
# [10] = target: ETV1 (Homo sapiens, UniProt P50549 1-477); settings: protein: recombinant; tags: N-terminal GST; dsDNA, one strand shown
# Summary of the method: as §1
# [11] = target: T6, ERF (Homo sapiens, UniProt P50548 1-548); settings: protein: recombinant; tags: N-terminal GST; dsDNA, one strand shown
# T6 sequence: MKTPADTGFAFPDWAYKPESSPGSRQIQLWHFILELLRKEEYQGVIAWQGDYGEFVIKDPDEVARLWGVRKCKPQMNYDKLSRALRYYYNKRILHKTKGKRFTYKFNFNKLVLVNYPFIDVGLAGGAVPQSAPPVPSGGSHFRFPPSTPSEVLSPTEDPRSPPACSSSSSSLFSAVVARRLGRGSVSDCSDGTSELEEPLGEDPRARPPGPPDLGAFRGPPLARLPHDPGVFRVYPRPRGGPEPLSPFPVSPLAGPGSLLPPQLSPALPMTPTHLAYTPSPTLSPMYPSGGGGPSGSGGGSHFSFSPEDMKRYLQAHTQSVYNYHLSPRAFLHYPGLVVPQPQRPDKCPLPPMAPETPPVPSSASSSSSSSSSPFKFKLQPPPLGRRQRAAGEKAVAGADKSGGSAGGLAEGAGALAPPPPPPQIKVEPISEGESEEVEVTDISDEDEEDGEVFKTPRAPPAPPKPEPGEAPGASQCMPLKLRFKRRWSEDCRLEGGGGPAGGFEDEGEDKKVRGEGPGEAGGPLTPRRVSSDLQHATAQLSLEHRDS
# Summary of the method: as §1
# [12] = target: T7, ETV3L (Homo sapiens, UniProt Q6ZN32 1-361); settings: protein: recombinant; tags: N-terminal GST; dsDNA, one strand shown
# T7 sequence: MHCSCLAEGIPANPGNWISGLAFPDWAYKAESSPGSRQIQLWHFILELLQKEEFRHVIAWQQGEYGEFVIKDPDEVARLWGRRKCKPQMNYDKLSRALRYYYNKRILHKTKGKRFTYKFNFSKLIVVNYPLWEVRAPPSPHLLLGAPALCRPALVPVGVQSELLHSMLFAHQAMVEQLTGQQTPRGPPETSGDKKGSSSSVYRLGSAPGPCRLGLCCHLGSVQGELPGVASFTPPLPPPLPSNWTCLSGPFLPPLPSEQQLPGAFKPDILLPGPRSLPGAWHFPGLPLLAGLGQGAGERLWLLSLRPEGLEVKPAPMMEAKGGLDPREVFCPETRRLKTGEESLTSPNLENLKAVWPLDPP
# Summary of the method: as §1
# [13] = target: T8, ETS2 (Homo sapiens, UniProt P15036 1-469); settings: protein: recombinant; tags: N-terminal GST; dsDNA, one strand shown
# T8 sequence: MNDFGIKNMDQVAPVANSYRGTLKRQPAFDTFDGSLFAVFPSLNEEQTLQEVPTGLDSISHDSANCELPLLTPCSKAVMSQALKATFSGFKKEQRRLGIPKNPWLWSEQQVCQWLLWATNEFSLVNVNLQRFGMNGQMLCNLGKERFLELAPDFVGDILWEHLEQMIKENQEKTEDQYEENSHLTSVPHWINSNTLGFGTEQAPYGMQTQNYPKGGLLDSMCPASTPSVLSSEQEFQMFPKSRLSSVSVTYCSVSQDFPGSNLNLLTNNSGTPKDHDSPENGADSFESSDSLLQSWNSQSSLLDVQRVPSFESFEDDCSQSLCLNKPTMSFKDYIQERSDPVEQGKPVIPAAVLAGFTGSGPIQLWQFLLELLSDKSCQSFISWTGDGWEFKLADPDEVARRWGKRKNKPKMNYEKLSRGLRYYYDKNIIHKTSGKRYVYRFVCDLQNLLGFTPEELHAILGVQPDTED
# Summary of the method: as §1
# [14] = target: T9, SPDEF (Homo sapiens, UniProt O95238 1-335); settings: protein: recombinant; tags: N-terminal GST; dsDNA, one strand shown
# T9 sequence: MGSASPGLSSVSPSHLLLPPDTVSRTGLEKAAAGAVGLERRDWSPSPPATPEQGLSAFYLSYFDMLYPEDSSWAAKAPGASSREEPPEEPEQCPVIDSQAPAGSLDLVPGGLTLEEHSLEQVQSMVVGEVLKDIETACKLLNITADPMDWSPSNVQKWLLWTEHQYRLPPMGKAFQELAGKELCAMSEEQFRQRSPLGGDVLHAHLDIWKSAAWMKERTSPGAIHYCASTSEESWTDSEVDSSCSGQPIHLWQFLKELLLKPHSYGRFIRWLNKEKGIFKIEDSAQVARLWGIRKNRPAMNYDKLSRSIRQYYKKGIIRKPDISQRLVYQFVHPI
# Summary of the method: as §1
# [15] = target: T10, ETV7 (Homo sapiens, UniProt Q9Y603 1-341); settings: protein: recombinant; tags: N-terminal GST; dsDNA, one strand shown
# T10 sequence: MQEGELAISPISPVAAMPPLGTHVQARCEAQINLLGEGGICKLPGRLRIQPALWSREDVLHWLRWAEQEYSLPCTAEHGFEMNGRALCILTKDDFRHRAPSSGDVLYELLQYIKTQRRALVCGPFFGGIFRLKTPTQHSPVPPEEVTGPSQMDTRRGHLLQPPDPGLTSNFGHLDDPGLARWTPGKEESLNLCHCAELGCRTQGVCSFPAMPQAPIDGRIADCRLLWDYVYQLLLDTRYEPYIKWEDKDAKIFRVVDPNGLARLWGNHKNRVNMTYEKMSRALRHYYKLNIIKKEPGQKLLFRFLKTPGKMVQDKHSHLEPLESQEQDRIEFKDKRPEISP
# Summary of the method: as §1
# [16] = target: T11, ELF5 (Homo sapiens, UniProt Q9UKW6-2 1-255); settings: protein: recombinant; tags: N-terminal GST; dsDNA, one strand shown
# T11 sequence: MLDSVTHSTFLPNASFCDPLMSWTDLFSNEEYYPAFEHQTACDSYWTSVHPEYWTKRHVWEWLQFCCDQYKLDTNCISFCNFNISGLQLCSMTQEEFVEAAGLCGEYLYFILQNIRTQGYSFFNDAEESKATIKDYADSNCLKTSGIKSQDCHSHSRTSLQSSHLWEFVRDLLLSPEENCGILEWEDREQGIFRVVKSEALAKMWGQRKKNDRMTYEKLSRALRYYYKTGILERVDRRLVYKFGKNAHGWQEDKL
# Summary of the method: as §1
# [17] = target: T12, ETV3 (Homo sapiens, UniProt P41162-2 1-143); settings: protein: recombinant; tags: N-terminal GST; dsDNA, one strand shown
# T12 sequence: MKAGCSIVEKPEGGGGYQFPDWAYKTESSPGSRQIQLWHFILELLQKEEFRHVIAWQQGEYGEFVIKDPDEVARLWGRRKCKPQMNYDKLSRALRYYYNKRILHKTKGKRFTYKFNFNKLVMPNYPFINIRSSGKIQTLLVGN
# Summary of the method: as §1
# [18] = target: ETV6 (Homo sapiens, UniProt P41212 1-452); settings: protein: recombinant; tags: N-terminal GST; dsDNA, one strand shown
# Summary of the method: as §1
# Chain of ELF4 (Q99607 whole entry): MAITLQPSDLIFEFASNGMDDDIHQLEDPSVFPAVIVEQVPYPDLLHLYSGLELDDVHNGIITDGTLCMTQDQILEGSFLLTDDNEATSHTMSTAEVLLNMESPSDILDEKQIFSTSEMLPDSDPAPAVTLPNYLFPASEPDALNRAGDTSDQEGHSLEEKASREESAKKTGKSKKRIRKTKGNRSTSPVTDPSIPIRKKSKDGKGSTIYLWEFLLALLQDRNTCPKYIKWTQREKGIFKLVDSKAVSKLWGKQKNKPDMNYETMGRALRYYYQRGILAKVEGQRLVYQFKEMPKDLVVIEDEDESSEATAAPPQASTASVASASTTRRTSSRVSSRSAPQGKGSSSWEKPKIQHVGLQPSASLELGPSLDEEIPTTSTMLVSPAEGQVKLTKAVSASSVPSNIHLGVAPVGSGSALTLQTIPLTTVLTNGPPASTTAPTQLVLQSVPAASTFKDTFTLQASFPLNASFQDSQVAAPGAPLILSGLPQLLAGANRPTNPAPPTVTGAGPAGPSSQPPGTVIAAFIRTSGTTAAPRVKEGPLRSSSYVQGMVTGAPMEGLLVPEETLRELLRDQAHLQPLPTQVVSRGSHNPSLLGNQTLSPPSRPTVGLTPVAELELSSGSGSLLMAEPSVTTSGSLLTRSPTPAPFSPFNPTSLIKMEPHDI
# Chain of ETV1 (P50549 whole entry): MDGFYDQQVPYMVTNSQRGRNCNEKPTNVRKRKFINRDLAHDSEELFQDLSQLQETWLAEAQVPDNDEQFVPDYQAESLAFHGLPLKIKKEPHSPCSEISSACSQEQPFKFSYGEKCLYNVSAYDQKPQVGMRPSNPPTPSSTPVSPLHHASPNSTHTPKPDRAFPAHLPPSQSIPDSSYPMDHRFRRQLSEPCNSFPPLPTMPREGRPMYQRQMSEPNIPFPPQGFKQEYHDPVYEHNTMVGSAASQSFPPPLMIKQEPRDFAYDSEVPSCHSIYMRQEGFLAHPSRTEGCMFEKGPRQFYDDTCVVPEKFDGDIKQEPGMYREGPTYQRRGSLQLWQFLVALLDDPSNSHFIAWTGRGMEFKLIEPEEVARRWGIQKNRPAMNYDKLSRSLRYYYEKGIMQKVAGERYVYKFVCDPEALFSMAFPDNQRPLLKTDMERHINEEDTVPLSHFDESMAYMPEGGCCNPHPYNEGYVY
# Chain of HSF1 (Q00613 whole entry): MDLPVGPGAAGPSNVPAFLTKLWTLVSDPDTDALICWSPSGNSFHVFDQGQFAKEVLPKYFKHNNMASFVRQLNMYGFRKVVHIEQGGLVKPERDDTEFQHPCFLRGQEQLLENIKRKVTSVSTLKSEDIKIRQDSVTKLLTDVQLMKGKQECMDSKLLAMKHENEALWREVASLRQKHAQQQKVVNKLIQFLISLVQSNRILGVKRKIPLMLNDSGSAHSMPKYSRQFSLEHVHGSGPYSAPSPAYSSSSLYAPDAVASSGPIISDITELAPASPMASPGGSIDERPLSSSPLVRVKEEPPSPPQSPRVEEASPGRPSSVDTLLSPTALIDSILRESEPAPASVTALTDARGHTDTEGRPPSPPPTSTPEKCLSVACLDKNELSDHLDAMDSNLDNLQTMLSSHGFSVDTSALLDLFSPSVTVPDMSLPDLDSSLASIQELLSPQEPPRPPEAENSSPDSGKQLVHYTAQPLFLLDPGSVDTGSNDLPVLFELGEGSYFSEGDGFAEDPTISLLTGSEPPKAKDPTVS
# Chain of ETV5 (P41161 whole entry): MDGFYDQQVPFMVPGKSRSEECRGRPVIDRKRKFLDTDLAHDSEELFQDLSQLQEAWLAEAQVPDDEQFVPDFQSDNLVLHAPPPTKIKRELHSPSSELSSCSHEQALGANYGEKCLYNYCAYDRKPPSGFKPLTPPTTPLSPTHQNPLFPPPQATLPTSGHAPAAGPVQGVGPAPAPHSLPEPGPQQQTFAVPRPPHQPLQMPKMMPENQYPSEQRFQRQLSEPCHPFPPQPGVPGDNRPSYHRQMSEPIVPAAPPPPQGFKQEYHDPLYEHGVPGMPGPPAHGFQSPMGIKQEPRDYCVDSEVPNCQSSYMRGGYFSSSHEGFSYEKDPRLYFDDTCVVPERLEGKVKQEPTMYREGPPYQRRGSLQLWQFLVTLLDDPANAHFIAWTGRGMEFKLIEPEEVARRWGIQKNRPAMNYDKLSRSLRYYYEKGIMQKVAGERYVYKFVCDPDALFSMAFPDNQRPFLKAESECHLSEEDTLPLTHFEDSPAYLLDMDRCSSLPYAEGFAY
# Chain of ETV6 (P41212 whole entry): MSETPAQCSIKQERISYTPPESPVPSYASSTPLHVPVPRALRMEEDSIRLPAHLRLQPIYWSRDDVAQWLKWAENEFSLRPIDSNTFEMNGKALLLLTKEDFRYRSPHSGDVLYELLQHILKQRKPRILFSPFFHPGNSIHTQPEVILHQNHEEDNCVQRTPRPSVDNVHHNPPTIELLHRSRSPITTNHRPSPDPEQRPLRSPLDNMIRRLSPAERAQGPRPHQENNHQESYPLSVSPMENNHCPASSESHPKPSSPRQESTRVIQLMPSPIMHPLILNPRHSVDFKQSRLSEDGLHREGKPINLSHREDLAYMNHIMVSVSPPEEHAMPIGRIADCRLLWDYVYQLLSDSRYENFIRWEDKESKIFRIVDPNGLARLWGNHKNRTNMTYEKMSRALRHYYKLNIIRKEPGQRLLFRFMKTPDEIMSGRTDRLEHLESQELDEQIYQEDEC
# Chain of CRX (O43186 whole entry): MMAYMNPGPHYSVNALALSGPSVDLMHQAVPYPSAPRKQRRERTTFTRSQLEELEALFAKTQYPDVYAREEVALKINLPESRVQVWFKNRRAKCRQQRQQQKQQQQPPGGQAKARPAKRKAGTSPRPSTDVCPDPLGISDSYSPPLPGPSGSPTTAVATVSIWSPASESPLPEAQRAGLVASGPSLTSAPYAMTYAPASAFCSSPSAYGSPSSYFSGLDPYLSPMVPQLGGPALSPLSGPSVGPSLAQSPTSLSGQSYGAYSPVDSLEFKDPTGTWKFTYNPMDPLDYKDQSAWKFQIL
sequence,measurement,setting,value
CCTTTC,binding signal,[1],"1.71 fold enrichment (6-mer frequency, TF over GST control)"
same,binding signal,[2],"1.51 fold enrichment (6-mer frequency, TF over GST control)"
same,binding signal,[3],"1.43 fold enrichment (6-mer frequency, TF over GST control)"
same,binding signal,[4],"1.65 fold enrichment (6-mer frequency, TF over GST control)"
same,binding signal,[5],"1.68 fold enrichment (6-mer frequency, TF over GST control)"
same,binding signal,[6],"1.64 fold enrichment (6-mer frequency, TF over GST control)"
same,binding signal,[7],"1.56 fold enrichment (6-mer frequency, TF over GST control)"
same,binding signal,[8],"1.42 fold enrichment (6-mer frequency, TF over GST control)"
same,binding signal,[9],"1.27 fold enrichment (6-mer frequency, TF over GST control)"
same,binding signal,[10],"1.5 fold enrichment (6-mer frequency, TF over GST control)"
same,binding signal,[11],"1.62 fold enrichment (6-mer frequency, TF over GST control)"
same,binding signal,[12],"1.54 fold enrichment (6-mer frequency, TF over GST control)"
same,binding signal,[13],"1.59 fold enrichment (6-mer frequency, TF over GST control)"
same,binding signal,[14],"1.5 fold enrichment (6-mer frequency, TF over GST control)"
same,binding signal,[15],"1.39 fold enrichment (6-mer frequency, TF over GST control)"
same,binding signal,[16],"1.75 fold enrichment (6-mer frequency, TF over GST control)"
same,binding signal,[17],"1.62 fold enrichment (6-mer frequency, TF over GST control)"
same,binding signal,[18],"1.62 fold enrichment (6-mer frequency, TF over GST control)"

# From paper PMC7862700, “An all-to-all approach to the identification of sequence-specific readers for epigenetic DNA modifications on cytosine”
